# An excerpt weighted towards active compounds, which were near 1.9% of everything screened.
# HTT-AS act: HTT-AS promoter activation. AID 1508624. hit rate 0.24% among 48,000. Potency, µM (top dose mostly 57.5 µM), for inactives: at the top dose activity change, positive = activation, usual class: activators. HEK293 HTT-AS promoter firefly luciferase reporter, 24 h; response scale: percent change from vehicle, -100% = no light; also: nearly all actives have a fitted effect of over 55% in size
#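 Firefly luciferase signal from promoter-reporter HEK293 cells was scaled between vehicle (0%) and zero RLU (-100%). Compounds were tested at final concentrations of up to 57.5 uM over 24 h at 37 degrees C. PTC124 at 50 uM final served as control inhibitor.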
# p53null 39C kill: kills p53 null cells at the nonpermissive temperature; H1299 p53-null (neo) cells, 39C, ATPlite viability, 24 h; Potency, µM (series often up to 46.1 µM), without a hit: at the top dose activity, negative = cell killing, hits mostly cytotoxic; hit rate 0.97% among 55,000;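 also: 0% = DMSO only and -100% = full killing by 100 µM tamoxifen; nearly all actives have a fitted effect of over 50% in size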
#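 Cells seeded at 600/well, 37C overnight. Compound added (up to 46 uM), plates shifted to 39C for 24 hr. ATPlite added, luminescence read after 20 min at room temperature.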
# HTT prom inh: HTT promoter inhibition; HEK293 HTT promoter firefly luciferase reporter, 24 h; Potency, µM (highest dose often 57.5 µM), for the others: top-dose activity change, negative = inhibition, hits mostly inhibitors; hit rate 0.93% among 48,000; also: nearly all actives have a fitted effect of over 50% in size
#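 Quantitative HTS used concentration series of up to 57.5 uM final on HEK293 luciferase reporter cells, 24 h at 37 degrees C. Readout was Dual-Glo firefly luminescence.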
# p53null 32C tox: selectivity test: cytotoxicity in p53 null cells, permissive temperature | H1299-neo p53 null cells, ATP luminescence, 24 h, 32C | hit rate 0.62% among 55,000 | Potency, µM (top dose mostly 46.1 µM), inactives show at the highest dose activity change, negative = cytotoxicity, hits mostly cytotoxic;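 also: 0% = DMSO only and -100% = full killing by 100 µM tamoxifen; nearly all actives have a fitted effect of over 55% in size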
#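 AC50 values derive from Hill modelling of qHTS concentration-response data (up to 46 uM) in H1299-neo cells. Cells were treated 24 h at 32C following overnight attachment at 37C; viability was read as cellular ATP.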
# * marks the source's active call; other numbers are inactive results; ? = inconclusive; / = not tested or not shown; [ ] = another dose, or the depositor's remark. Calls follow the shape of the dose curve; as a rule, active = well fitted curve in the direction sought with a large enough effect; inconclusive = small, poorly fitted or top-dose-only effect, or another doubt; inactive = no such curve, though single readings can be large; an effect the other way counts as inactive or inconclusive. Potency is read from the fitted curve at half-maximal effect.
SMILES,HTT-AS act,p53null 39C kill,HTT prom inh,p53null 32C tox
COC(=O)Cc1c(C)nc2nc(-c3ccc(C)cc3)[nH]n2c1=O,-21.4%,?,7.6%,10µM*
COc1cccc(C(=O)Nc2cccc(-c3cn4ccsc4n3)c2)c1OC,15.0%,12.6µM*,9.6%,-28.8%
CCOC(=O)c1cc(S(=O)(=O)N2CCN(c3cccc(C)c3)C(C)C2)[nH]n1 (stereo unspecified),-15.4%,14.2%,-13.4%,8.4%
O=C(O)c1ccccc1C(=O)Nc1ccc(-c2ccccc2)cc1,-61.2%,/,?,/
Cc1ccc(S(=O)(=O)NCC(Nc2cccc(Cl)c2)c2ccccc2)cc1 (stereo unspecified),-56.4%,?,25.1µM*,?
CCC(C(=O)Nc1ccc(C)c(Cl)c1)n1c(=O)c(-c2ccccc2NC(C)=O)nc2ccccc21 (stereo unspecified),-43.9%,-8.2%,22.4µM*,-5.8%
COc1cc(S(N)(=O)=O)cc(C(=O)O)c1OC,-4.1%,/,-0.9%,/
CC(C)c1ccc(NC(=O)Cn2c(=O)oc3cc(S(=O)(=O)N4CCCC4)ccc32)cc1,-47.8%,-15.6%,14.1µM*,6.2%
O=C1OC2(c3ccccc31)c1cc(Br)c(O)c(Br)c1Oc1c2cc(Br)c(O)c1Br,-10.4%,/,1.6%,/
CCC(=O)NC[C@H](Cc1ccc(OCCc2nc(-c3ccccc3)oc2C)cc1)NC(C)=CC(=O)c1ccc(C(F)(F)F)cc1,-9.4%,/,-1.4%,/
CCCCC(C)(C)[C@H](O)C=C[C@H]1[C@H](O)CC(=O)[C@H]1CC=CCCCC(=O)O,-8.3%,/,-7.7%,/
COc1ccc(NC(=O)C(=O)NCC(c2cccnc2)N2CCc3ccccc3C2)cc1 (stereo unspecified),-26.5%,20µM*,?,12.6µM*
CCC1CCCCN1CCCNC(=O)c1ccc2c(c1)N(Cc1ccc(Cl)cc1)C(=O)c1ccccc1S2(=O)=O (stereo unspecified),-14.2%,25.1µM*,-19.8%,-0.7%
O=C(Nc1cc(Cl)cc(Cl)c1)c1ccc(F)c(S(=O)(=O)NCc2ccccc2Cl)c1,-31.9%,2.9%,?,3.7%
COc1cccc2cc(-c3nnc(Nc4ccccc4C)s3)c(=O)oc12,?,-2.1%,67.9%,-25.5%
Cc1cc(C)cc(NC(=O)Cn2c(=O)oc3cc(S(=O)(=O)N4CCCC4)ccc32)c1,-33.2%,-14.2%,?,9.9%
CC(C)CCNC(=O)c1ccc2c(c1)nc1n2CCCCC1,?,6.31µM*,-19.9%,7.94µM*
CC(C)c1ccc(NC(=O)c2ccc(F)c(S(=O)(=O)N3CCN(c4ccccc4F)CC3)c2)cc1,-12.5%,7.0%,?,-9.1%
Cc1ccc(/C=C/c2onc(C)c2S(=O)(=O)N2CCC(C(=O)N3CCC(N(C)C(C)C)CC3)CC2)cc1,-14.0%,15.8µM*,-21.4%,-18.9%
COc1ccccc1N1CCN(S(=O)(=O)c2cc(C(=O)Nc3ccc(Oc4ccccc4)cc3)ccc2F)CC1,-41.6%,-10.0%,1.41µM*,1.7%
O=C1NC(=O)C(c2cnc3ccccn23)=C1c1cn2c3c(cccc13)CN(C(=O)N1CCOCC1)CC2,-18.9%,/,?,/
CCCCc1ccc(NC(=O)c2ccc3c(c2)CCN3S(=O)(=O)CC)cc1,-46.9%,-0.3%,22.4µM*,-3.5%
CCN(CCO)CCCOc1ccc2c(Nc3cc(CC(=O)Nc4cccc(F)c4)[nH]n3)ncnc2c1,-10.4%,/,0.3%,/
CC(C)OCc1cc(CN2CCN(c3ccccc3)CC2)c(O)c2ncccc12,-43.2%,1.26µM*,12.6µM*,?
COc1ccc(-n2cc(-c3ccc4c(c3)OCO4)n(CC(=O)Nc3cccc(C)c3C)c2=O)c(OC)c1,-28.5%,?,?,-3.0%
SMILES,HTT-AS act,p53null 39C kill,HTT prom inh,p53null 32C tox
COc1cc(NS(=O)(=O)c2ccc3c(c2)CC(C)N3C(=O)C2CCC2)cc(OC)c1OC (stereo unspecified),/,-9.8%,/,0.1%
CC(C)c1ccc(NC(=O)c2ccc3c(c2)CCN3S(=O)(=O)c2ccccc2)cc1,-14.6%,-18.2%,-27.1%,2.6%
CC(C)(C)c1ccc(C2=NC(C)(C)N(CC(=O)Nc3ccc(F)c(F)c3)C2=O)cc1,-31.0%,12.6µM*,-28.7%,2.8%
COc1cccc2cc(-c3nnc(Nc4c(F)cccc4F)s3)c(=O)oc12,1µM*,5.8%,78.9%,?
O=C(Nc1ccc2c(c1)CCC2)c1ccc(F)cc1,/,-29.9%,/,10µM*
Cc1ccc(CN2CCNCC2)cc1NC(=O)CNc1ccc(F)c(F)c1,-5.9%,/,-4.9%,/
CCOCC(=O)Nc1ccc(-c2cn3c(C)csc3n2)cc1,-80.2%,?,1.26µM*,?

# Source: PubChem (National Center for Advancing Translational Sciences (NCATS))
